About 6,400 (1.6%) of roughly 410,000 compounds were called active. Another 20% or so got no clear call; they are omitted. This is one part of a sample in which actives are shown more often than they occur. The call rests on the fitted dose curve; in most records, active means well fitted inhibition curve with a large enough effect; inconclusive means small, poorly fitted or top-dose-only effect; inactive means no such curve, though single readings can be large or run the other way.
On the % scale 0 is the no-effect control and ±100 the full control effect; potency means the concentration at half of the fitted maximal effect.

Sequence of Glucagon-like peptide 1 receptor (Homo sapiens) (P43220 whole entry, looked up): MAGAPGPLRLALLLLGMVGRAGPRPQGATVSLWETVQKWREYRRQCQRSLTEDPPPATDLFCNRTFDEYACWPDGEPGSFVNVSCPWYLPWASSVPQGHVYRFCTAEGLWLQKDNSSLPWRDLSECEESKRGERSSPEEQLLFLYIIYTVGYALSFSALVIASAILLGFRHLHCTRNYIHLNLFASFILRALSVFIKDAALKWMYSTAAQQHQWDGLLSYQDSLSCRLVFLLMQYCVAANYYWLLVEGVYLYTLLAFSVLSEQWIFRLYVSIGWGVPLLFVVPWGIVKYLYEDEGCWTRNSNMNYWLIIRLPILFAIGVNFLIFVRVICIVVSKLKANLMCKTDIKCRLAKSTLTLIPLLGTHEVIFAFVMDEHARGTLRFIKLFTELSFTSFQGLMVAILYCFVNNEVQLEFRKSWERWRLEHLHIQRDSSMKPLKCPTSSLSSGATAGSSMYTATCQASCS

This assay addresses Glucagon-like peptide 1 receptor (Homo sapiens) (UniProt P43220). Put plainly: qHTS of GLP-1 Receptor Inverse Agonists (Inhibition Mode). Further: nearly all actives have a fitted effect of over 55% in size. Particulars: HEK293 GLP-1R CRE-luciferase, luminescence, 24 h, GLP-1R form is constitutively active; series mostly up to 38.3 µM; activity change, negative = inhibition: at the top concentration. A digest of the protocol:
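HEK293 cells stably co-expressing a cAMP-responsive luciferase reporter and constitutively active GLP-1R were seeded, incubated 12 h, then exposed to compounds for 24 h at 37 C. Luminescence was read 12 min after detection reagent; inverse agonists lower signal.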
(In general: qHTS replaces the single test concentration by a dilution series.)
`O=C(CNS(=O)(=O)c1cccc(C(F)(F)F)c1)Nc1ccccc1F`: the “activity change, negative = inhibition” value was -16.9% (inactive). Still for that read-out and setting: the same measure for `CCCC(=O)C1CCN(Cc2ccccc2)CC1`: -6.46% (inactive). For `Cc1ccc(-c2noc(CC(c3ccccc3)c3ccccc3)n2)cc1`, the Potency was 5.62 µM (active). For `COc1cccc(C2c3[nH]c4ccccc4c3CCN2Cc2cccc(C)n2)c1` (configuration not stated), the Potency is 11.2 µM (active). `O=C(c1cc(C2CCCCN2S(=O)(=O)c2ccccc2)on1)N1CCOCC1` (configuration not stated): the “activity change, negative = inhibition” value is 24.4% (inactive).

Regarding `Cc1c(C)n(Cc2ccc(Cl)cc2)c2ccc(C(=O)NCCc3ccc(S(N)(=O)=O)cc3)cc12`, the “activity change, negative = inhibition” value is -12.1% (inactive). For the compound `CCCN(CCC)CCNC(=O)c1cc2c(C)nc3ccccc3c2o1`, the “activity change, negative = inhibition” value was -23.1% (inactive). As to `C=CCOc1ccccc1CNn1c(C)n[nH]c1=S`, the “activity change, negative = inhibition” value is -10.3% (inactive).

Consider `Cc1ccc2nc(-c3ccccc3)c(CC3CCCCC3)n2c1`, for which the “activity change, negative = inhibition” value is -29.8% (inactive). Consider `O=C(Nc1ccc(N2CCOCC2)cc1)c1cccc2c(-c3ccc(F)c(F)c3)coc12`, for which the “activity change, negative = inhibition” value was 6.21% (inactive). In the case of `Cc1ccn2c(-c3csc(Nc4ccc(C(=O)O)cc4)n3)c(C)nc2c1`, the “activity change, negative = inhibition” value was -7.71% (inactive).

In the case of `CC(C)c1cc(C(=O)O)n[nH]1`, the “activity change, negative = inhibition” value is 0% (inactive). Regarding `O=C(C[C@H]1C[C@H]2c3cc(NS(=O)(=O)c4ccc(F)cc4)ccc3O[C@H]2[C@H](CO)O1)NCc1cc(F)ccc1F`, the “activity change, negative = inhibition” value is -2.89% (inactive).

On to `O=C(Nc1ccccc1)c1ccccc1Br`, for which the “activity change, negative = inhibition” value was 27.6% (inactive). `COc1ccc(-c2cn3cccnc3n2)cc1`: the “activity change, negative = inhibition” value is 20.6% (inactive). Turning to `O=C(O)c1ccccc1C(=O)Nc1nc(-c2ccccc2)cs1`, the “activity change, negative = inhibition” value was 14.7% (inactive). In the case of `COc1ccccc1N1CCN(S(=O)(=O)CCNC(=O)COc2ccc(F)cc2)CC1`, the “activity change, negative = inhibition” value was -20.4% (inactive).

Consider `Cc1cccc(NC(=S)NCCc2ccc(Cl)cc2)c1C`, for which the Potency was 5.62 µM (active). For the compound `CC1CCc2c(nc3ncnn3c2Nc2ccc(OC(F)(F)F)cc2)C1` (configuration not stated), the Potency is 11.2 µM (active). For the compound `O=C(CCNS(=O)(=O)c1ccc(Br)cc1)NCC1CCCO1` (configuration not stated), the “activity change, negative = inhibition” value was 0.853% (inactive). On the same count and under the same terms, the same measure for `Cc1cccc(C)c1NC(=O)C(c1cccc2ccccc12)n1c(=O)c(-c2ccco2)nc2ccccc21` (configuration not stated): -9.33% (inactive); for `CC(NC(=O)CCc1cn(Cc2ccccc2Cl)c2ccccc12)c1ccccc1` (configuration not stated): -8.72% (inactive). For the compound `O=C(Cc1ccc(-c2ccccc2)cc1)NC(c1ccccc1)c1ccccc1`, the “activity change, negative = inhibition” value was 4.75% (inactive). On to `O=C(CNC(=O)N1CC(=O)Nc2ccccc21)Nc1ccc(Br)cc1F`, for which the “activity change, negative = inhibition” value is -10.9% (inactive).

Take `CN1c2ccc([N+](=O)[O-])cc2C(C)(C)C12C=Cc1cc(C(=O)O)ccc1O2` (configuration not stated): the “activity change, negative = inhibition” value is 0.491% (inactive). For the compound `CCCNc1ncnc2c1c(-c1ccccc1)cn2-c1ccc(OCC)cc1`, the Potency is 3.16 µM (active). With `c1ccc(-c2csc(N3CCc4ccccc4C3)n2)cc1`, the “activity change, negative = inhibition” value is 3.39% (inactive). With `COc1ccc(S(=O)(=O)N2CCN(CC(=O)N3CCNC3=O)CC2)cc1OC`, the “activity change, negative = inhibition” value is 66.6% (inactive). On the same count and under the same terms, then `COc1ccc(NC(=O)c2c(C)oc3c2CCCC3)cc1`, with 0% (inactive). As for `CCOC(=O)N1CCN(C(c2ccnc3ccccc23)c2nnnn2-c2c(C)cccc2C)CC1` (configuration not stated), the “activity change, negative = inhibition” value is -20.8% (inactive). As for `O=C1Nc2ccccc2-n2nnnc2C1N1CCN(c2cccc(C(F)(F)F)n2)CC1` (configuration not stated), the “activity change, negative = inhibition” value is -22% (inactive).

Take `CCN(CC)C(=O)C(C)N1c2cccc3cccc(c23)S1(=O)=O` (configuration not stated): the “activity change, negative = inhibition” value was -23.4% (inactive). `CC(OC(=O)c1cccnc1Cl)C(=O)NC1CCCCC1` (configuration not stated): the “activity change, negative = inhibition” value was -11.3% (inactive). For the compound `CC(C)CNC(=O)C1(C)CCCN1C(=O)CSc1ccccc1` (configuration not stated), the “activity change, negative = inhibition” value is -1.66% (inactive). On to `O=C(NC1CCCC1)C1c2ccccc2OCC(=O)N1Cc1ccccc1` (configuration not stated), for which the “activity change, negative = inhibition” value was 1.36% (inactive).

With `O=C(NC1CCCCC1)C1CCCN(S(=O)(=O)c2ccc(Br)s2)C1` (configuration not stated), the “activity change, negative = inhibition” value was 12.5% (inactive). As for `CN(C)CCCNC(=S)N1CCN(c2nc(-c3ccccc3)cs2)CC1`, the Potency was 3.98 µM (active). On to `COc1ccc(-c2cc(NC=O)c3ncc(-c4ccccc4)n3c2)cc1OC`, for which the “activity change, negative = inhibition” value is -18.1% (inactive). With `CCCNC(=O)C1(C)CCN(C(=O)c2ccc(F)cc2Cl)C1` (configuration not stated), the “activity change, negative = inhibition” value is 11.7% (inactive).

`CC(C)N(C(=O)[C@H]1C[C@H](CC(=O)NCCC2=CCCCC2)C(=O)N2CCc3c([nH]c4cc(CCC(=O)N(C)C)ccc34)[C@]12C)C(C)C`: the “activity change, negative = inhibition” value was -32.8% (inactive). The same measure, in the same setting: the same measure for `CC(=O)Nc1c(-c2ccc(C)cc2)nc2ccc(Cl)cn12`: 28.1% (inactive).

Regarding `O=C(O)c1cccc(NC(=S)N/N=C/c2c[nH]c3ccccc23)c1`, the “activity change, negative = inhibition” value is -14.5% (inactive). With `COc1ccc(CNC(=O)Cn2nnc(-c3ccccc3F)n2)cc1`, the “activity change, negative = inhibition” value was 16% (inactive). As for `CN(C)CCN1CCN(c2cc(-c3cccc(Cl)c3)nc3ccnn23)CC1`, the “activity change, negative = inhibition” value was -14.7% (inactive).

For `CCN(CC)CCCNC(=O)c1c(O)c2cc(F)cc3c2n(c1=O)C(C)CC3` (configuration not stated), the Potency was 7.94 µM (active). On to `CCOC(=O)c1c(NC(=O)COC(=O)c2ccc(S(=O)(=O)C(F)F)cc2)sc(C(=O)N(C)C)c1C`, for which the “activity change, negative = inhibition” value was 12.2% (inactive). Consider `CCOC1=C2[C@H]([C@H]3C(=O)N(c4ccccc4)C(=O)[C@H]3C1)[C@@H](c1ccccc1)N(S(=O)(=O)c1ccc(C)cc1)[C@H]2c1ccccc1`, for which the “activity change, negative = inhibition” value was 10.2% (inactive). `COc1cccc(CC(=O)Nc2ccc(-c3csc(C)n3)cc2)c1`: the “activity change, negative = inhibition” value is -12.6% (inactive).

For the compound `CC(C)CN1CCC1(C)C(=O)Nc1ccc(OC(F)F)cc1` (configuration not stated), the “activity change, negative = inhibition” value was -21% (inactive). With `CCC1OC(C2CC2)CC2=C1C(=O)OC(C)(C)O2` (configuration not stated), the “activity change, negative = inhibition” value is 14.6% (inactive).

`CCCNC(=S)N1CCC(NC(=O)c2ccc(OC)cc2)CC1`: the “activity change, negative = inhibition” value is 2.99% (inactive). As to `OC[C@@H]1CN(Cc2ccc3c(c2)OCO3)C[C@H](n2cnc3c(NCc4ccco4)ncnc32)O1`, the “activity change, negative = inhibition” value was -8.25% (inactive). As for `Cc1c(Br)cc(C(=O)N2CCCCCC2)c(C)c1C`, the Potency was 10 µM (active).

On to `OC(CNCC1CCCO1)Cn1c2ccc(Br)cc2c2cc(Br)ccc21` (configuration not stated), for which the Potency was 5.62 µM (active). On to `Cc1cccc(Nc2nc(-c3ccccc3)cs2)n1`, for which the Potency is 3.16 µM (active). For `O=C(NCc1ccc2c(c1)CCN2C(=O)c1ccccc1)c1ccccc1`, the “activity change, negative = inhibition” value is 0.837% (inactive). For the compound `CN1c2ccc(C=O)c3c(C=O)ccc(c23)N(C)C1(C)C`, the Potency was 12.6 µM (active).

With `CC(C)C[C@H]1CNC(=O)C(=O)N1C[C@H]1CCCN1C[C@H](Cc1ccc(O)cc1)N1C[C@H](CC(C)C)N(CC2CCCCCC2)C(=O)C1=O`, the “activity change, negative = inhibition” value is 16.7% (inactive). In the case of `Cc1nc(Nc2ccc3c(c2)OCCO3)c2nnn(Cc3ccccc3Cl)c2n1`, the Potency is 3.55 µM (active). In the case of `CCCn1c(=N)c(C(=O)NCc2ccccc2)cc2c(=O)n3cccc(C)c3nc21`, the “activity change, negative = inhibition” value is 2.15% (inactive). As to `CCC1=Nc2cc(C(=O)NCCCN3CCOCC3)ccc2Sc2ccc(Br)cc21`, the Potency was 11.2 µM (active).

In the case of `Cc1cc(C)n2c(Nc3c(C)cccc3C)c(CCc3ccccc3)nc2n1`, the “activity change, negative = inhibition” value was -31.1% (inactive).

Source of the values: PubChem BioAssay AID624417 (National Center for Advancing Translational Sciences (NCATS), 2012).
